The list is not random: actives were taken first. Their share in the collection is about 6.8%.
HCV NS3h FP = blocks HCV NS3 helicase binding to DNA | AID 687043 | inhibition, % at 100 µM | actives 1.6% (n = 16,000) | NS3h Cy5-dT15 DNA binding, fluorescence polarization;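 active means inhibition above the average over every tested compound plus 3 SD, cut at about 40% in these data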
Cy5 interf NS3h = counter-screen for HCV NS3 helicase inhibitors: fluorescence interference; actives 6% (n = 16,000); AID 720488; fluorescence interference ratio at 100 µM; Cy5-dT15 DNA with NS3h; actives lie on both sides; signal over control mean, under 1 quenches;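 active means compound fluorescence over control fluorescence at most 0.8, a quencher, or at least a set upper limit, an enhancer; inactive means ratio between 0.8 and the set upper limit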
Active calls of the source: *.

How did O=C1/C(=C/C(Cl)=C/c2ccc([N+](=O)[O-])cc2)SC(=S)N1c1ccc(O)cc1 do in these assays?
HCV NS3h FP: 3.3; Cy5 interf NS3h: 1.04

How did O=C(NCc1cccs1)c1cnn2c1NC(c1ccc(Br)cc1)CC2C(F)(F)F (stereo unspecified) do in these assays?
HCV NS3h FP: 18.9; Cy5 interf NS3h: 0.493*

How did O=C1C(Cl)=C(Nc2cccc(C(F)(F)F)c2)C(=O)c2ccccc21 do in these assays?
HCV NS3h FP: -0.3; Cy5 interf NS3h: 0.985

What do the screens show for `COc1ccc(N(CC(=O)Nc2ccccc2Br)S(=O)(=O)c2ccc(C)cc2)c(OC)c1`?
HCV NS3h FP: 2.3; Cy5 interf NS3h: 1

Results for CCOC(=O)/C=C/COc1ccc2oc(C)c(C(=O)OC)c2c1 ?
HCV NS3h FP: 12.8; Cy5 interf NS3h: 0.894

Results for Cc1ccc(N2NC(=O)/C(=C\c3ccc(Br)cc3)C2=O)cc1 ?
HCV NS3h FP: 18.8; Cy5 interf NS3h: 0.914

Results for N/C(=N/OC(=O)c1cccc(F)c1)c1ccc(Br)cc1 ?
HCV NS3h FP: 7.6; Cy5 interf NS3h: 0.968

Results for CCOc1ccccc1NC(=O)c1ccc(C)c([N+](=O)[O-])c1 ?
HCV NS3h FP: 18.0; Cy5 interf NS3h: 0.752*

Results for Cc1cccc(N2C(=O)NC(=O)/C(=C/c3cc(Cl)c(O)c(Cl)c3)C2=O)c1 ?
HCV NS3h FP: 15.6; Cy5 interf NS3h: 1.04

Results for COc1ccc(-n2nc3cc(C)c(NC(=O)/C=C/c4ccccc4)cc3n2)cc1 ?
HCV NS3h FP: 9.9; Cy5 interf NS3h: 1.06

Results for CC(C)(C)OC(=O)N1N=C(c2ccc(Cl)cc2)CC1(O)C(F)(F)F (stereo unspecified) ?
HCV NS3h FP: -3.0; Cy5 interf NS3h: 0.938

What do the screens show for `Cc1ccccc1NC(=O)CSc1cc(Cl)ccc1Cl`?
HCV NS3h FP: 3.2; Cy5 interf NS3h: 1.01

How did C=COCCNC(=O)C(=O)Nc1c(C)cccc1C do in these assays?
HCV NS3h FP: 0.3; Cy5 interf NS3h: 1.06

How did COc1c(Cl)cc(C(=O)Nc2ccc(N3CCOCC3)cc2)cc1Cl do in these assays?
HCV NS3h FP: 4.3; Cy5 interf NS3h: 0.926

Results for Nc1ccc(C(=O)/C=C/c2ccc(F)cc2)cc1 ?
HCV NS3h FP: 12.7; Cy5 interf NS3h: 0.991

What do the screens show for `O=C1NN(c2ccccc2)C(=O)/C1=C/c1ccc(-c2ccc(F)cc2)o1`?
HCV NS3h FP: 7.3; Cy5 interf NS3h: 0.985

How did Cc1ccc(C(=O)Nc2ccccc2C(=O)NC(Cc2c[nH]c3ccccc23)C(=O)O)cc1 (stereo unspecified) do in these assays?
HCV NS3h FP: 16.6; Cy5 interf NS3h: 0.983

Results for CC(C)(C)NC(=O)c1cc2nc(-c3ccccc3)cc(C(F)(F)F)n2n1 ?
HCV NS3h FP: 1.2; Cy5 interf NS3h: 0.574*

Results for O=C(O)c1cnn2c1NC(c1ccc(F)cc1)CC2C(F)(F)F (stereo unspecified) ?
HCV NS3h FP: -4.5; Cy5 interf NS3h: 0.954

Results for Cc1ccccc1NC(=O)c1c(NC(=O)C(Cl)(Cl)Cl)sc2c1CCC2 ?
HCV NS3h FP: 13.0; Cy5 interf NS3h: 0.681*

Results for COCCNC(=O)c1cc2n(n1)C(C(F)(F)F)CC(c1ccc(Br)cc1)N2 (stereo unspecified) ?
HCV NS3h FP: -2.4; Cy5 interf NS3h: 0.844

What do the screens show for `CC(C)(C)CC(C)(C)N=C1NS(=O)(=O)c2cc([N+](=O)[O-])ccc21`?
HCV NS3h FP: 3.1; Cy5 interf NS3h: 0.613*

How did Cc1ccc(S(=O)(=O)Nc2ccccc2C(=O)O)cc1 do in these assays?
HCV NS3h FP: -7.0; Cy5 interf NS3h: 0.959

What do the screens show for `Cc1ccc(S(=O)(=O)N(CC(O)CN(CC(C)C)CC(C)C)c2cccc(C)c2)cc1` (stereo unspecified)?
HCV NS3h FP: 11.5; Cy5 interf NS3h: 0.772*

Results for Cc1ccc(N2C(=O)CC(NCc3cccc(C(F)(F)F)c3)C2=O)cc1 (stereo unspecified) ?
HCV NS3h FP: 17.6; Cy5 interf NS3h: 1.23*

What do the screens show for `Cc1ccc(N2NC(=O)/C(=C/c3ccc(C)c([N+](=O)[O-])c3)C2=O)cc1Cl`?
HCV NS3h FP: 28.2; Cy5 interf NS3h: 0.933

How did O=C(NCc1ccco1)c1cc2nc(-c3ccccc3)cc(C(F)(F)F)n2n1 do in these assays?
HCV NS3h FP: 1.3; Cy5 interf NS3h: 1.06

How did O=C1NC(=O)C(=Cc2ccc(OCc3ccc(F)cc3)cc2)C(=O)N1 do in these assays?
HCV NS3h FP: -4.5; Cy5 interf NS3h: 0.704*

How did CCOc1cc(C=C2C(=O)NC(=O)NC2=O)ccc1OCc1ccc(Cl)cc1 do in these assays?
HCV NS3h FP: -15.4; Cy5 interf NS3h: 0.402*

What do the screens show for `CC(NC(=O)C(=O)NCC1CCCO1)c1ccccc1` (stereo unspecified)?
HCV NS3h FP: -1.5; Cy5 interf NS3h: 0.636*

How did O=C(O)CCN1C(=O)/C(=C/c2ccc(Cl)c([N+](=O)[O-])c2)SC1=S do in these assays?
HCV NS3h FP: 21.7; Cy5 interf NS3h: 0.696*

Results for CCOC(=O)C1=C(C)N=c2s/c(=C\c3ccc(Br)o3)c(=O)n2C1c1cccc(OC)c1 (stereo unspecified) ?
HCV NS3h FP: 16.3; Cy5 interf NS3h: 1.11

What do the screens show for `NNC(=Nc1ccccc1)c1ccccn1`?
HCV NS3h FP: 3.8; Cy5 interf NS3h: 0.946

What do the screens show for `COc1cc(C=O)cc2c1OC1(C=C2)N(C)c2ccccc2C1(C)C` (stereo unspecified)?
HCV NS3h FP: 4.1; Cy5 interf NS3h: 1.06

Results for O=C(CC(Nc1ccc(Br)cc1)c1ccc(F)cc1)c1ccccc1 (stereo unspecified) ?
HCV NS3h FP: 10.6; Cy5 interf NS3h: 0.977

How did CCc1ccccc1NC(=O)c1c(NC(=O)c2cccs2)sc2c1CCCCC2 do in these assays?
HCV NS3h FP: 7.0; Cy5 interf NS3h: 1.07

What do the screens show for `Cc1cccc(NC(=O)/C=C/c2ccc(Cl)cc2)c1`?
HCV NS3h FP: 3.9; Cy5 interf NS3h: 1.03

Results for Cc1ccc(C2CC(C(F)(F)F)n3ncc(C(=O)N4CCSCC4)c3N2)cc1 (stereo unspecified) ?
HCV NS3h FP: 15.2; Cy5 interf NS3h: 0.489*

Results for CCOc1ccc(NC(=O)c2ccc(C)c([N+](=O)[O-])c2)cc1 ?
HCV NS3h FP: 5.3; Cy5 interf NS3h: 1.02

Results for CCOC(=O)c1ccc(N2NC(=O)/C(=C/c3cccc(OC)c3O)C2=O)cc1 ?
HCV NS3h FP: -2.4; Cy5 interf NS3h: 0.846

What do the screens show for `CN1C(=O)C(=O)C(=C(O)c2ccc(Cl)cc2)C1c1ccccc1F` (stereo unspecified)?
HCV NS3h FP: -7.1; Cy5 interf NS3h: 1.1

Results for Cc1ccc(S(=O)(=O)NCCOc2ccccc2)cc1[N+](=O)[O-] ?
HCV NS3h FP: 13.0; Cy5 interf NS3h: 0.933

What do the screens show for `CCCCOC(=O)c1ccc(NC(=O)c2cccc(Cl)c2Cl)cc1`?
HCV NS3h FP: 20.4; Cy5 interf NS3h: 0.689*

Results for CCOC(=O)c1c(NC(=O)/C=C\C(=O)O)sc(C(=O)Nc2ccccc2)c1C ?
HCV NS3h FP: 19.1; Cy5 interf NS3h: 0.942

How did O=C(NN1C(=O)C2CCCCC2C1=O)c1ccccc1Cl (stereo unspecified) do in these assays?
HCV NS3h FP: 3.2; Cy5 interf NS3h: 0.994

Results for COc1cc(NC(=O)COc2ccc(F)cc2)c(Cl)cc1NC(=O)c1ccccc1 ?
HCV NS3h FP: 4.6; Cy5 interf NS3h: 0.998

What do the screens show for `O=C1N/C(=N\N=C/c2cccs2)SC1Cc1ccc(Cl)cc1Cl` (stereo unspecified)?
HCV NS3h FP: -3.1; Cy5 interf NS3h: 1.07
